CDK5 p35 inh – blocks human CDK5/p35 kinase activity. 0.01% of 330,000 active. inhibition, % at 10 µM. Recombinant CDK5/p35, ADP-Glo luminescence, 60 min. Q00535+Q15078;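 active = highest replicate inhibition of at least 50% and at least 75% of replicates reaching 50%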
CASP6 VEID inh – caspase-6 (human) enzyme inhibition; P55212; purified caspase-6, Z-VEID-R110 cleavage fluorescence; inhibition, % at 12.5 µM; 0.53% of 350,000 active; AID 686996;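 active = mean inhibition across replicates at least about 35%, with every replicate also reaching that limit, limit read from the data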
N-glyco inh – blocks N-linked glycosylation in D54 reporter cells | reporter increase, % at 12.5 µM | D54 ERlucT glycosylation luciferase reporter, 24 h; percent of 100 nM tunicamycin response | 0.23% of 360,000 active | AID 588692;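 active = mean luciferase reporter signal, scaled so untreated is 0 and the glycosylation-blocking control 100, at or above a set limit in every replicate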;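 also: luciferase carries N-glycosylation sites so blocking glycosylation raises the light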
ALR H2O2 inh – inhibitors of human sulfhydryl oxidase ALR; purified ALR, DTT oxidation, H2O2 HRP-luminol luminescence; inhibition, % (test concentration not listed); 3.8% of 290,000 active;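 active = mean replicate inhibition above about 79%, with every replicate also reaching it, limit read from the data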
NSD2 inh – blocks human histone methyltransferase NSD2; 0.54% of 310,000 active; NSD2 peptide methylation, AlphaScreen, 120 min; inhibition, % at 12.5 µM; AID 743445; O96028; in the data active = inhibition above about 50%
Target sequence (O96028 whole entry, looked up): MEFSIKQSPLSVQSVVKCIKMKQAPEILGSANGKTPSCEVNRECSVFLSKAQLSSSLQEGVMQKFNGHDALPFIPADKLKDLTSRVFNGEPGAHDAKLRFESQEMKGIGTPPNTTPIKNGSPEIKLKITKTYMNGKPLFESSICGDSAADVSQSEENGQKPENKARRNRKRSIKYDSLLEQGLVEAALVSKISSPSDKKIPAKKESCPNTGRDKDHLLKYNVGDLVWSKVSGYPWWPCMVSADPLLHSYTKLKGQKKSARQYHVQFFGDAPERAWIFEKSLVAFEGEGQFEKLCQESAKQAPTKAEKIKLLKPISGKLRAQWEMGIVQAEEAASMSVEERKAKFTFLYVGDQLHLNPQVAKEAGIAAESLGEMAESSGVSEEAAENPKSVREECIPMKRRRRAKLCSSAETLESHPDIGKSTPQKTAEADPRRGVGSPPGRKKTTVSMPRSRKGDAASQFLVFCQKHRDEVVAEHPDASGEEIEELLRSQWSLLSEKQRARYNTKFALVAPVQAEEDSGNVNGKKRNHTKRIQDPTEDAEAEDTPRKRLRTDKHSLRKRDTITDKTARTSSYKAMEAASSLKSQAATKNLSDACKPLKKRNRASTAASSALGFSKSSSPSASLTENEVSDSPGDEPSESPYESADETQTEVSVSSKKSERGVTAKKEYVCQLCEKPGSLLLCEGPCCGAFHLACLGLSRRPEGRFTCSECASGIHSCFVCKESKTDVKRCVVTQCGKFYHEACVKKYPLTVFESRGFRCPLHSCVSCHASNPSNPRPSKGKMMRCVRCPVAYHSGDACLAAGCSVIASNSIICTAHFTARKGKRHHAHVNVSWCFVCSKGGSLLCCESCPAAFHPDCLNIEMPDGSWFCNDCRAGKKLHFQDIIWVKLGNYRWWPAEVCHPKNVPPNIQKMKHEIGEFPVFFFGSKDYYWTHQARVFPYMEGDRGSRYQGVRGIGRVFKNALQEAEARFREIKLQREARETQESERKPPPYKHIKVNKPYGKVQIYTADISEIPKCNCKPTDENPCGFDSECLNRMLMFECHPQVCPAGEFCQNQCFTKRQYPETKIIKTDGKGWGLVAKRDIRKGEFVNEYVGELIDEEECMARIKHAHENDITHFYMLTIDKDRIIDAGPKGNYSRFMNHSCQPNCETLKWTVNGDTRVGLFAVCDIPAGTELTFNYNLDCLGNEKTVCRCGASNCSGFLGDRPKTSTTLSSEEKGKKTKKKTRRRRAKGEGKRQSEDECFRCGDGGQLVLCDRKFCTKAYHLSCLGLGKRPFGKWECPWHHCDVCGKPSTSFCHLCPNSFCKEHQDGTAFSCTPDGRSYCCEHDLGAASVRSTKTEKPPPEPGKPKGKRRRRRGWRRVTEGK
SUMO Mot1 rescue – blocks SUMOylation pathway, rescuing yeast Mot1-301 growth. S. cerevisiae Mot1-301 growth rescue, ATP luminescence, 38.5C; percent above DMSO median, 100 means doubled. 1% of 320,000 active. AID 2716. growth rescue, % at 18.8 µM;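 active = every valid replicate shows activation above 250% relative to neutral control wells; inactive = the rest, any valid replicate at or below 250%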
Alpha artifact – AlphaScreen assay artifact in NSD2 counter-screen | shares compounds with NSD2 inh | AlphaScreen artifact counterscreen, preloaded methylated H4 peptide | AC35, µM (titrated, usually from 10 µM) | 9.4% of 1,500 active | AID 1053174; call rule not given here
Numbers stand for hits; n = inactive; x = no result given; + = active, no number. Most compounds without a hit are left out; they make up all but 3.9% or so of the library.

SMILES	CDK5 p35 inh	CASP6 VEID inh	N-glyco inh	ALR H2O2 inh	NSD2 inh	SUMO Mot1 rescue	Alpha artifact
Cc1ccc(S(=O)(=O)N2CCC(NC(=O)c3cccnc3)CC2)cc1Cl	n	n	n	n	63	n	n
FC(F)(F)c1ccc(N/N=C/c2cccnc2)nc1	n	n	n	n	116	n	n
COc1ccc2ccccc2c1C1CC(=O)N2CN(C)CSC2=C1C#N (configuration not stated)	n	n	n	n	89	x	n
COc1ccc(S(=O)(=O)N(C)C[C@@H]2Oc3ncc(Br)cc3C(=O)N([C@H](C)CO)C[C@@H]2C)cc1	x	n	x	x	x	x	x
CS(=O)(=O)c1ccc2c(c1)sc1nc(=O)c(/C=C3/C=CC(=O)C(O)=C3)c(N)n12	n	n	n	90	119	n	7.1µM
CCN1CCCC1CN(Cc1cc2ccc(C)cc2[nH]c1=O)C(=S)Nc1ccccc1OC (configuration not stated)	n	x	n	n	n	n	x
O=S(=O)(Nc1ccc(NS(=O)(=O)c2ccccc2)c(Cl)c1)c1ccccc1	n	n	n	x	n	x	x
Cc1ccc([C@@H]2CC=C(C(=O)O)[C@H](c3ccc(F)cc3)N2S(=O)(=O)c2ccccc2C)cc1	n	n	n	x	x	n	x
CCCCn1c(=O)[nH]c2nc3cc(N)ccc3nc2c1=O	n	n	n	n	110	n	n
COc1ccc(C(=O)N[C@H](C(=O)NCc2ccc(C)cc2)C(C)C)cc1	n	n	n	n	75.3	n	n
O=C(CC(Sc1ccc(Br)cc1)C(=O)O)c1ccc(F)cc1 (configuration not stated)	n	n	n	x	n	n	x
C[C@@H]1CN([C@H](C)CO)C(=O)c2cc(C3=CCCCC3)cnc2O[C@H]1CN(C)Cc1ccncc1	x	n	x	x	x	x	x
COc1ccc(C)cc1NC(=O)CCNC(=O)Cn1cnc2ccccc2c1=O	n	n	n	n	90	n	n
Cc1cccnc1NC(=S)Nc1ccc(F)cc1F	n	n	n	n	n	n	x
COc1ccc(NC2CCCN(C(=O)c3ccccc3N3CCOCC3)C2)cc1OC (configuration not stated)	n	n	n	98	72	n	n
Cc1cc(O)c(-c2cc(C(=O)Nc3cccnc3)[nH]n2)cc1C	n	n	n	n	n	n	x
CN(C)C(=O)C[C@H]1CC[C@H]2[C@H](COc3ccc(NC(=O)C4CCC4)cc3C(=O)N2C)O1	x	n	x	x	x	x	x
COc1cccc2c1N1C(=O)c3c(C(=O)O)cccc3C1CC2(C)C (configuration not stated)	n	x	n	x	101	x	n
CCCN1[C@@H]2c3ccc(-c4ccccc4)c(=O)n3C[C@@H]2[C@@H](CO)[C@@H]1C(=O)NCCc1cn(C)cn1	x	n	x	x	x	x	x
Cc1cc(NC(=O)CSc2nc3ccccc3cc2C#N)no1	n	n	n	x	54.9	n	n
CC1CCC2C(C1)c1sc(=O)[nH]c1SC2(C)C (configuration not stated)	n	x	n	98	111	n	n
O=C(OCc1csc(-c2ccccc2)n1)c1cccs1	n	x	n	n	n	n	x
CCC1CC(CSc2ncn[nH]2)OC1=O (configuration not stated)	n	x	n	n	56.0	n	n
CCOC(=O)c1cc(NC(=O)CN2CCCC2)cc(C(=O)OCC)c1	n	n	n	n	96	n	n
S=c1[nH]nc(-c2ccccn2)n1/N=C/c1ccc(Cl)c(Cl)c1	x	n	n	n	n	n	x
SMILES	CDK5 p35 inh	CASP6 VEID inh	N-glyco inh	ALR H2O2 inh	NSD2 inh	SUMO Mot1 rescue	Alpha artifact
COc1cc(/C=C2\SC(N)=NC2=O)cc(Cl)c1O	n	n	n	n	68	n	n
Cc1cc(-c2ccc(C)c(S(=O)(=O)N3CCN(c4ccccn4)CC3)c2)on1	n	n	n	n	131	n	n
Nc1c(Br)cc(Br)c2c1[nH]c(=O)c1ccccc12	x	39	n	x	73	x	n
CNC[C@H]1Oc2c(NS(=O)(=O)c3c(C)noc3C)cccc2C(=O)N([C@@H](C)CO)C[C@H]1C	x	n	x	x	x	x	x
O=C(CN1CCOCC1)NCC[C@@H]1CC[C@H](NC(=O)Nc2ccc(C(F)(F)F)cc2)[C@H](CO)O1	x	n	x	x	x	x	x
CCCCn1c(NC(=O)c2ccco2)c(S(=O)(=O)c2ccc(C)cc2)c2nc3ccccc3nc21	n	n	n	x	x	x	x
Cc1ccccc1C1=C/C(=C(\SS/C(C(=O)c2ccc(OCC(=O)O)c(Cl)c2Cl)=C2\C=C(c3ccccc3C)SS2)C(=O)c2ccc(OCC(=O)O)c(Cl)c2Cl)SS1	n	46	n	x	53	x	5.2µM
C[C@H]1CN([C@@H](C)CO)C(=O)c2cccc(NS(=O)(=O)c3ccc(Cl)cc3)c2O[C@H]1CN(C)C(=O)Nc1ccccc1	x	n	x	x	x	x	x
CCOC(=O)/C=C(\C)N1N=C(c2ccccc2)CC1c1ccccc1 (configuration not stated)	n	n	n	n	x	x	x
C[C@@H]1CN([C@H](C)CO)C(=O)Cc2cc(NC(=O)C3CCCCC3)ccc2O[C@@H]1CN(C)Cc1ccc(Oc2ccccc2)cc1	x	n	x	x	x	x	x
COC(=O)c1cc(C)nc2c1C(=O)C(=O)C=C2N1CCOCC1	n	83	n	n	+	n	n
C[C@@H]1CN([C@@H](C)CO)S(=O)(=O)c2ccc(C#CC3(O)CCCC3)cc2O[C@@H]1CN(C)C(=O)Nc1ccccc1	x	n	x	x	x	x	x
CC1CCCCN1C(=O)CCNC(=O)Cn1cnc2ccccc2c1=O (configuration not stated)	n	n	n	n	94	n	n
O=C(CN(C(=O)c1csnn1)c1cccc2ccccc12)NCc1ccccc1	n	n	n	n	96	n	n
CCCC(=O)Nc1ccc2c(c1)C(=O)N(C)C[C@@H](OC)[C@H](C)CN(Cc1cccc(F)c1)[C@H](C)CO2	x	n	x	x	x	x	x
O=C1C(Cl)=C(NCCN2CCCCC2)C(=O)c2ccccc21	n	x	n	n	58	n	n
CN1c2ccc(-c3ccc(F)cc3)cc2[C@H]2[C@H](CCN2C(=O)C2CCOCC2)[C@@H]1CO	x	n	x	x	x	x	x
O=[N+]([O-])c1cc(Cl)c(O)c2ncccc12	n	x	n	x	n	x	x
C[C@@H]1CN([C@H](C)CO)C(=O)c2cc(NC(=O)C3CC3)ccc2O[C@H]1CN(C)C(=O)Nc1ccc2c(c1)OCO2	x	n	x	x	x	x	x
CCn1cc(Br)c(C(=O)Nc2nccs2)n1	n	n	n	n	n	n	x
O=C1NN(c2ccc(Cl)cc2)C(=O)/C1=C\c1ccc(-c2cccc(C(=O)O)c2)o1	n	73	n	x	54	x	n
N=C1C(c2nc(-c3ccc(F)cc3)cs2)=C(O)CN1Cc1ccc(Cl)cc1	n	x	n	n	127.7	n	n
CNCc1ccccc1Sc1ccc(O)c(O)c1	n	n	n	98.7	63.8	n	n
C[C@H]1CN([C@@H](C)CO)C(=O)c2cc(NS(=O)(=O)c3ccc(F)cc3)ccc2O[C@@H]1CN(C)C(=O)NC1CCCCC1	x	n	x	x	x	x	x
CCCC(=O)Nc1ccc2c(c1)OC[C@H](C)N(Cc1cncnc1)C[C@H](C)[C@@H](OC)CN(C)C2=O	x	n	x	x	x	x	x

Source: PubChem BioAssay (Broad Institute)
